# How the values were obtained:
# Settings in all cases: inducer concentration 5 mM; 6 h; Cupriavidus necator H16; minimal medium + 0.4% gluconate
# [1] = system: AcoR/P_H16_RS19445 acetoin biosensor (pEH052); experiment: relative induction of RFP reporter vs primary effector; higher = stronger activation
# Method: (§1)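 Orthogonality screen of 21 primary inducers against 21 transcription factor/inducible promoter–mRFP biosensors in C. necator H16 in minimal medium, robotic 96-well format, 5 mM inducer, 30 °C. OD-normalised RFP fluorescence was read 6 h later and expressed as relative induction (%) = 100 × (FL compound − FL uninduced)/(FL primary inducer − FL uninduced); mean of n=4. Cognate pairs (100% by definition) omitted.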
# [2] = system: AraC/P_araBAD L-arabinose biosensor (pEH176); experiment: as above
# Method: as §1
# [3] = system: BadR/P_H16_RS27200 cyclohexanecarboxylate biosensor (pEH159); experiment: as above
# Method: as §1
# [4] = system: BenM/P_H16_RS09790 benzoate biosensor (pEH148); experiment: as above
# Method: as §1
# [5] = system: FdsR/P_H16_RS03165 formate biosensor (pEH134); experiment: as above
# Method: as §1
# [6] = system: GabR/P_H16_RS23655 GABA biosensor (pEH256); experiment: as above
# Method: as §1
# [7] = system: HpdA/P_H16_RS24175 L-tyrosine biosensor (pEH158); experiment: as above
# Method: as §1
# [8] = system: NahR/P_H16_RS08125 salicylate biosensor (pEH042); experiment: as above
# Method: as §1
# [9] = system: OapR/P_H16_RS01330 beta-alanine biosensor (pEH147); experiment: as above
# Method: as §1
# [10] = system: PcaQ/P_H16_RS30145 3,4-dihydroxybenzoate biosensor (pEH161); experiment: as above
# Method: as §1
# [11] = system: PhgR/P_H16_RS05530 phenylglyoxylate biosensor (pEH155); experiment: as above
# Method: as §1
# [12] = system: SauR/P_H16_RS13695 sulfonatoacetate biosensor (pEH157); experiment: as above
# Method: as §1
# [13] = system: TtdR/P_H16_RS10665 tartrate biosensor (pEH083); experiment: as above
# Method: as §1
# [14] = system: XdhR/P_H16_RS05055 xanthine biosensor (pEH154); experiment: as above
# Method: as §1
# [15] = system: heterologous L-rhamnose-inducible system; experiment: as above
# Method: as §1
# [16] = system: heterologous acrylate-inducible system; experiment: as above
# Method: as §1
# [17] = system: heterologous cumate-inducible system; experiment: as above
# Method: as §1
# [18] = system: heterologous itaconate-inducible system; experiment: as above
# Method: as §1
# [19] = system: AcoR/P_H16_RS19445 acetoin biosensor (pEH052); experiment: relative induction of RFP reporter vs primary effector (background-corrected); higher = stronger activation of the biosensor
# Method: (§2)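 C. necator H16 strains, each carrying one of 21 transcription factor/inducible promoter–mRFP biosensor plasmids, were grown in minimal medium in 96-well plates (robotic platform). Each was exposed to 46 structurally or metabolically related compounds at 5 mM at 30 °C. OD-normalised RFP fluorescence was read 6 h later and expressed as relative induction (%) = 100 × (FL compound − FL uninduced)/(FL primary inducer − FL uninduced); mean of n=4.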
# [20] = system: AraC/P_araBAD L-arabinose biosensor (pEH176); experiment: as above
# Method: as §2
# [21] = system: BenM/P_H16_RS09790 benzoate biosensor (pEH148); experiment: as above
# Method: as §2
# [22] = system: FdsR/P_H16_RS03165 formate biosensor (pEH134); experiment: as above
# Method: as §2
# [23] = system: GabR/P_H16_RS23655 GABA biosensor (pEH256); experiment: as above
# Method: as §2
# [24] = system: HpdR/P_H16_RS18295 3-hydroxypropanoate biosensor (pEH010); experiment: as above
# Method: as §2
# [25] = system: KynR/P_H16_RS14030 L-kynurenine biosensor (pEH136); experiment: as above
# Method: as §2
# [26] = system: NahR/P_H16_RS08125 salicylate biosensor (pEH042); experiment: as above
# Method: as §2
# [27] = system: OapR/P_H16_RS01330 beta-alanine biosensor (pEH147); experiment: as above
# Method: as §2
# [28] = system: PcaQ/P_H16_RS30145 3,4-dihydroxybenzoate biosensor (pEH161); experiment: as above
# Method: as §2
# [29] = system: PhgR/P_H16_RS05530 phenylglyoxylate biosensor (pEH155); experiment: as above
# Method: as §2
# [30] = system: PhhR/P_H16_RS18365 L-phenylalanine biosensor (pEH137); experiment: as above
# Method: as §2
# [31] = system: SauR/P_H16_RS13695 sulfonatoacetate biosensor (pEH157); experiment: as above
# Method: as §2
# [32] = system: TtdR/P_H16_RS10665 tartrate biosensor (pEH083); experiment: as above
# Method: as §2
# [33] = system: XdhR/P_H16_RS05055 xanthine biosensor (pEH154); experiment: as above
# Method: as §2
# [34] = system: heterologous inducible system pEH002 (rhamnose/acrylate/cumate/itaconate set); experiment: as above
# Method: as §2
# [35] = system: heterologous inducible system pEH020 (rhamnose/acrylate/cumate/itaconate set); experiment: as above
# Method: as §2
# [36] = system: heterologous inducible system pEH040 (rhamnose/acrylate/cumate/itaconate set); experiment: as above
# Method: as §2
# [37] = system: heterologous inducible system pEH086 (rhamnose/acrylate/cumate/itaconate set); experiment: as above
# Method: as §2
# 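For relative induction of RFP reporter vs primary effector (background-corrected) in this document: RFP excited at 585 nm with emission read at 620 nm, culture medium blanks subtracted from fluorescence and absorbance prior to normalisation.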
compound,measurement,setting,value
Nc1ccccc1C(=O)C[C@H](N)C(=O)O [L-kynurenine],relative induction of RFP reporter,[1],-1.84%
same,relative induction of RFP reporter,[2],-0.00708%
same,relative induction of RFP reporter,[3],-0.604%
same,relative induction of RFP reporter,[4],-0.0309%
same,relative induction of RFP reporter,[5],-4.32%
same,relative induction of RFP reporter,[6],-1.24%
same,relative induction of RFP reporter,[7],0.183%
same,relative induction of RFP reporter,[8],0.00391%
same,relative induction of RFP reporter,[9],0.521%
same,relative induction of RFP reporter,[10],-0.136%
same,relative induction of RFP reporter,[11],-0.296%
same,relative induction of RFP reporter,[12],0.00419%
same,relative induction of RFP reporter,[13],-0.312%
same,relative induction of RFP reporter,[14],-0.483%
same,relative induction of RFP reporter,[15],-0.00942%
same,relative induction of RFP reporter,[16],-1.79%
same,relative induction of RFP reporter,[17],-0.886%
same,relative induction of RFP reporter,[18],-0.412%
N[C@@H](Cc1c[nH]c2ccccc12)C(=O)O [L-tryptophan],relative induction of RFP reporter,[19],-1.3%
same,relative induction of RFP reporter,[20],0.00791%
same,relative induction of RFP reporter,[21],-0.0226%
same,relative induction of RFP reporter,[22],34.8%
same,relative induction of RFP reporter,[23],-1.31%
same,relative induction of RFP reporter,[24],-0.00554%
same,relative induction of RFP reporter,[25],65.7%
same,relative induction of RFP reporter,[26],0.00282%
same,relative induction of RFP reporter,[27],-0.39%
same,relative induction of RFP reporter,[28],-0.161%
same,relative induction of RFP reporter,[29],-0.235%
same,relative induction of RFP reporter,[30],1.21%
same,relative induction of RFP reporter,[31],0.0508%
same,relative induction of RFP reporter,[32],-0.293%
same,relative induction of RFP reporter,[33],-0.684%
same,relative induction of RFP reporter,[34],0.00955%
same,relative induction of RFP reporter,[35],-1.17%
same,relative induction of RFP reporter,[36],-1.03%
same,relative induction of RFP reporter,[37],-0.228%
O=CC(=O)O,relative induction of RFP reporter,[29],-0.587%
OC1OC[C@H](O)[C@H](O)[C@H]1O (mixture of isomers) [L-arabinose],relative induction of RFP reporter,[1],-0.298%
same,relative induction of RFP reporter,[3],-0.67%
same,relative induction of RFP reporter,[4],-0.0174%
same,relative induction of RFP reporter,[5],-1.73%
same,relative induction of RFP reporter,[6],-0.944%
same,relative induction of RFP reporter,[7],0.0304%
same,relative induction of RFP reporter,[8],-0.0109%
same,relative induction of RFP reporter,[9],-0.0273%
same,relative induction of RFP reporter,[10],-0.0772%
same,relative induction of RFP reporter,[11],-0.169%
same,relative induction of RFP reporter,[12],-0.00743%
same,relative induction of RFP reporter,[13],-0.392%
same,relative induction of RFP reporter,[14],-0.221%
same,relative induction of RFP reporter,[15],0.00935%
same,relative induction of RFP reporter,[16],-0.681%
same,relative induction of RFP reporter,[17],-0.337%
same,relative induction of RFP reporter,[18],0.00235%
CC(=O)C(C)O (configuration not stated) [acetoin],relative induction of RFP reporter,[2],0.00953%
same,relative induction of RFP reporter,[3],-0.805%
same,relative induction of RFP reporter,[4],-0.0473%
same,relative induction of RFP reporter,[5],-6.92%
same,relative induction of RFP reporter,[6],-1.36%
same,relative induction of RFP reporter,[7],-0.195%
same,relative induction of RFP reporter,[8],0.00159%
same,relative induction of RFP reporter,[9],-0.507%
same,relative induction of RFP reporter,[10],-0.169%
same,relative induction of RFP reporter,[11],-0.461%
same,relative induction of RFP reporter,[12],-0.0229%
same,relative induction of RFP reporter,[13],0.102%
same,relative induction of RFP reporter,[14],-0.695%
same,relative induction of RFP reporter,[15],-0.0013%
same,relative induction of RFP reporter,[16],-1.85%
same,relative induction of RFP reporter,[17],-1.61%
same,relative induction of RFP reporter,[18],0.0808%
